Experimental findings from PubChem BioAssay (NCATS) are described below.

Values without a mark were called inactive. Results filed as inconclusive are left out. The source made the active and inactive calls. Unless noted, calls follow the shape of the dose curve; as a rule, active = well fitted curve in the direction sought with a large enough effect; inconclusive = small, poorly fitted or top-dose-only effect, or another doubt; inactive = no such curve, though single readings can be large; an effect the other way counts as inactive or inconclusive.

For assay [1], the target named is Glutaminase kidney isoform, mitochondrial (Homo sapiens) (UniProt O94925). Put plainly: qHTS for Inhibitors of Glutaminase (GLS): LOPAC Validation (AID 624146). Also: nearly all actives have a fitted effect of over 60% in size. Also: potency is read from the fitted curve at half-maximal effect. The settings on record: glutaminase enzyme activity inhibition; series mostly up to 46.1 µM. Put shortly:
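Two-point fluorescence kinetic (t0, 30 min RT) for hKGA; glutamate detected via glutamate oxidase–HRP–Amplex Red. Substrate: 1 mM L-glutamine solution; buffer 45 mM KH2PO4, pH 8.2.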

Assay [2] in a line: qHTS of Trypanosoma Brucei Inhibitors: LOPAC Validation (AID 624147). Also: 0% is about no effect. To be noted: purified enzyme assay, luminescence, 45 min; series mostly up to 57.5 µM. An outline of the steps: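 Assay buffer: 50 mM TEA pH 7.2, 100 mM KCl, 10 mM MgCl2, 0.05% BSA, 0.01% Tween-20. Pyruvate kinase from T. brucei plus substrate met compound, then ADP (130 uM final). Luminescence was read post 45 min RT.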
(Quantitative high-throughput screening tests each substance at several concentrations.)

Assay [3] is described as follows: qHTS of Nrf2 Activators: LOPAC Validation (AID 624149). Also: 0% is about no effect. The settings on record: Nrf2/ARE reporter cell assay; series mostly up to 46.1 µM. An outline of the steps: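 AREc32_Fluc cells, 1000/well in OPTI-MEM with 5% FBS, grown overnight, then exposed to compounds for 24 hr at 37 deg C, 5% CO2. ARE-driven firefly luciferase read by Steady-Glo luminescence after 30 min at RT.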

The nature of assay [4]: HTS Assay for Allosteric Antagonists of the Human D2 Dopamine Receptor: Hit Validation in HTRF (AID 624455).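 Also: stable D1 dopamine receptor cell line scored for blocking the D1 response; % is scaled to controls: 0 for no effect and ±100 for the full control effect.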 To be noted: Cells stably expressing D1 dopamine receptor, inhibition mode; series mostly up to 46.1 µM. An outline of the steps:
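Hit validation in cells stably expressing the D1 dopamine receptor, run in HTRF format. Compounds were tested for their ability to inhibit the D1-mediated response.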
On the technique in general: In TR-FRET formats the signal depends on donor and acceptor labels being close together.

Assay [5] has as its target Glucagon-like peptide 1 receptor (Homo sapiens) (UniProt P43220). The assay is described as follows: qHTS of GLP-1 Receptor Agonists: LOPAC Validation (AID 624148).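 Also: luminescence from a luciferase reporter switched on by cAMP; 0% is about no effect; higher luminescence signal means agonism.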 To be noted: GLP-1R agonist cell assay; series mostly up to 46.1 µM. Put shortly: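 Agonism scored as increased luciferase luminescence driven by cAMP in HEK293 clones carrying GLP-1R. Cells settled 12 hours, received compound for 4-6 hr at 37 deg C, 5% CO2, and were read after 12 min detection reagent at RT.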

The nature of assay [6]: qHTS assay for small molecule activators of the nuclear factor-kappa B (NF-kB) signaling pathway (AID 651749; active = well fitted activation curve with a large enough effect in the signal ratio; the % refers to the signal ratio; also: % of control where 0% means no effect). To be noted: NF-kB-bla ME-180 cells, beta-lactamase FRET ratio, 16 h; stronger effect = higher value. An outline of the steps: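 Readout: beta-lactamase reporter driven by an NF-kB response element, detected fluorescently as loss of FRET. Cells were the ME-180 line, treated 16 hr at 37C with pin-transferred compound.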

The nature of assay [7]: qHTS assay for small molecule activators of the p53 signaling pathway (AID 651743; active = well fitted activation curve with a large enough effect in the signal ratio, not every such curve was filed as active; the % refers to the signal ratio; also: % of control where 0% means no effect). To be noted: HCT-116 p53RE-bla, beta-lactamase FRET ratio, 16 h; activation: stronger effect = higher value. Put shortly:
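Read-out is fluorescence intensity from the LiveBLAzer B/G FRET substrate, added for 2 hours at room temperature after HCT-116 p53RE-bla cells had been incubated with compounds for 16 hours at 37 C.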

Glucagon-like peptide 1 receptor (Homo sapiens), sequence (P43220 whole entry, looked up): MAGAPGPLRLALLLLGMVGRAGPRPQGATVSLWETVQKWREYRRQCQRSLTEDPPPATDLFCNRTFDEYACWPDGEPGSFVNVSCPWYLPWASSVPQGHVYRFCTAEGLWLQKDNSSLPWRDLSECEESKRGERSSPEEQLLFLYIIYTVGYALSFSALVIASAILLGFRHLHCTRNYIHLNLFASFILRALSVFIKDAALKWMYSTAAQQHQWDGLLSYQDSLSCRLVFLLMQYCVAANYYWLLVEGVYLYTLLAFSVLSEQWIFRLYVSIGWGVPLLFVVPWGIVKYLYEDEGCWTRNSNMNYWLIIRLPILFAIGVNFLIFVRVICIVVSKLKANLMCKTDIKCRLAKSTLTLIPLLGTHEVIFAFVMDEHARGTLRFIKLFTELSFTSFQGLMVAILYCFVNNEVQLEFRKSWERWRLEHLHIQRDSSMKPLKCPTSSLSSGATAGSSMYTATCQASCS
Glutaminase kidney isoform, mitochondrial (Homo sapiens), sequence (O94925 whole entry, looked up, canonical isoform): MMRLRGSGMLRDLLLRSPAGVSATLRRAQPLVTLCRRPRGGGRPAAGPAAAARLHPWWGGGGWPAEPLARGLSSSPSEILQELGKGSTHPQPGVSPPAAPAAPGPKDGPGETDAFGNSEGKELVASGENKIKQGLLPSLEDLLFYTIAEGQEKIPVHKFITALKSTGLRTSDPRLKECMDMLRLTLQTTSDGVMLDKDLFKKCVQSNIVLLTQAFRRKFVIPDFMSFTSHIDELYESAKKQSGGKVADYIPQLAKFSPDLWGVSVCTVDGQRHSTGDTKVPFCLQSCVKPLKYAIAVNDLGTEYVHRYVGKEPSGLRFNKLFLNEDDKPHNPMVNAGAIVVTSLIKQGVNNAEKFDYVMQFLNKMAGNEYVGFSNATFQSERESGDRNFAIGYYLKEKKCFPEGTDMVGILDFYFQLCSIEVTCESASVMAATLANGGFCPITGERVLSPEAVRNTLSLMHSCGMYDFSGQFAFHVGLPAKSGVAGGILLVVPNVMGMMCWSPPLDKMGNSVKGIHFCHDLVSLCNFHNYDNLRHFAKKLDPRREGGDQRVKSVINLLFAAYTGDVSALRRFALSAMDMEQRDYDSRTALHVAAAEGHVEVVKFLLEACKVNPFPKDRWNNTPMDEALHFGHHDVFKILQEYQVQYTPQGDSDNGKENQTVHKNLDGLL

`CSc1nc(N)c2ncn([C@@H]3O[C@H](COP(=O)(O)OP(=O)(O)OP(=O)(O)O)[C@@H](O)[C@H]3O)c2n1`: the Potency result in assay [1], in assay [2] and in assay [4] was “inactive” throughout. For the same molecule, the molecule was called inactive in assay [3].

For `CC(=O)N[C@H](C(=O)O)C(C)(C)SN=O`, the Potency result in assay [1], in assay [2] and in assay [4] was “inactive” throughout. Also, the outcome in assay [3] was inactive.

Turning to `Cc1nc2sccn2c(=O)c1CCN1CCC(=C(c2ccccc2)c2ccc(F)cc2)CC1`, the Potency result in assay [1], in assay [2] and in assay [4] was “inactive” in each case. Moreover, in assay [3], the outcome was inactive.

As to `C=C[C@@H]1CN2CC[C@@H]1C[C@H]2[C@H](O)c1ccnc2ccc(OC)cc12`, the Potency entry in assay [1], in assay [2] and in assay [4] was “inactive” in each case. The outcome in assay [3] was inactive.

`C=C[C@H]1CN2CC[C@@H]1C[C@@H]2[C@@H](O)c1ccnc2ccc(OC)cc12`: the Potency entry in assay [1], in assay [2] and in assay [4] was “inactive” each time. In assay [3], the outcome was inactive.

Turning to `COc1ccccc1N1CCN(CCN(C(=O)c2ccc(I)cc2)c2ccccn2)CC1`, the Potency entry in assay [1], in assay [2] and in assay [4] was “inactive” throughout. The molecule was called inactive in assay [3].

Take `CN1CCc2cccc3c2C1Cc1ccc(O)c(O)c1-3` (stereo not given): in assay [1], the Potency was 4.47 µM (active). Also, the outcome in assay [5] and in assay [3] was inactive.

With `COc1cccc(C(=O)NCCN2CCN(c3ccc(Cl)cc3)CC2)c1`, the Potency entry in assay [1], in assay [2] and in assay [4] was “inactive” each time. In addition, the result in assay [3] was inactive.

As for `Nc1nc(Nc2ccccc2)nc2c1ncn2[C@@H]1O[C@H](CO)[C@@H](O)[C@H]1O`, the Potency entry in assay [1], in assay [2] and in assay [4] was “inactive” in each case. Further, in assay [3], the outcome was inactive.

As to `O=C(O)c1cc(=O)c2c(Cl)cc(Cl)cc2[nH]1`, the Potency result in assay [1], in assay [2] and in assay [4] was “inactive” throughout. In assay [3], the result was inactive.

Turning to `COc1cc2nc(N3CCN(C(=O)OCc4ccccc4)C(C(=O)NC(C)(C)C)C3)nc(N)c2cc1OC` (stereo not given), the Potency result in assay [1], in assay [2] and in assay [4] was “inactive” each time. Moreover, in assay [3], the outcome was inactive.

Regarding `CCCCN1CCC(n2c(=O)[nH]c3ccccc32)CC1`, the Potency result in assay [1], in assay [2] and in assay [4] was “inactive” throughout. For the same molecule, the molecule was classed as inactive in assay [3].

`CCCCCCCCCCCCCCCCCCNC(=O)OCC(COP(=O)([O-])OCC[n+]1ccsc1)OC` (stereo not given): the Potency entry in assay [1], in assay [2] and in assay [4] was “inactive” throughout. In addition, in assay [3], the call was inactive.

For the molecule `NC(N)=NC(=O)c1nc(Cl)c(N2CCCCCC2)nc1N`, the Potency entry in assay [1], in assay [2] and in assay [4] was “inactive” each time. Moreover, the outcome in assay [3] was inactive.

As for `Clc1ccc(N2CCN(Cc3c[nH]c4ncccc34)CC2)cc1`, the Potency entry in assay [1], in assay [2] and in assay [4] was “inactive” each time. The result in assay [3] was inactive.

`c1cnc2c(c1)ccc1cccnc12`: the Potency result in assay [1], in assay [2] and in assay [4] was “inactive” each time. For the same molecule, the result in assay [3] was inactive. Besides, the activation in assay [6] was 1.8%.

As to `Cn1ncc(S(=O)(=O)Cc2ccccc2)c(Br)c1=O`, the Potency result in assay [1], in assay [2] and in assay [4] was “inactive” throughout.

For `C=CC(=O)c1ccc(CCCCCC)cc1`, the Potency result in assay [1] and in assay [2] was “inactive” throughout. For the same molecule, the result in assay [3] was inactive.

For the molecule `N#C/C(=C\c1ccc(O)c(O)c1)C(=O)NCc1ccccc1`, the Potency in assay [1] is 0.562 µM (active). Besides, the Potency result in assay [2] and in assay [4] was “inactive” in each case. For the same molecule, in assay [3], the outcome was inactive.

Turning to `NC(=O)C1=CN(C2OC(COP(=O)(O)OP(=O)(O)OC[C@H]3O[C@@H](n4cnc5c(N)ncnc54)[C@H](OP(=O)(O)O)[C@@H]3O)C(O)C2O)C=CC1` (stereo not given in full), the Potency result in assay [1], in assay [2] and in assay [4] was “inactive” each time. Moreover, in assay [3], the result was inactive.

`CNC(=O)[C@H]1O[C@@H](n2cnc3c(NCc4cccc(I)c4)ncnc32)[C@H](O)[C@@H]1O`: the Potency entry in assay [1], in assay [2] and in assay [4] was “inactive” in each case. Moreover, in assay [3], the molecule was called inactive.

Turning to `COc1cc(C(O)CO)ccc1OS(=O)(=O)O` (stereo not given), the Potency entry in assay [1], in assay [2] and in assay [4] was “inactive” each time. For the same molecule, in assay [3], the molecule was classed as inactive.

`CN(C)c1nc(N)c(C(=O)N=C(N)N)nc1Cl`: the Potency result in assay [1], in assay [2] and in assay [4] was “inactive” each time. In addition, the molecule was called inactive in assay [3].

For `O=C(O)[C@@H]1C[C@@H](C(=O)O)N1`, the Potency entry in assay [1], in assay [2] and in assay [4] was “inactive” in each case. The outcome in assay [3] was inactive.

Turning to `CC(C)(C)c1ccc(S(=O)(=O)/C=C/C#N)cc1`, the Potency in assay [1] was 7.08 µM (active). For the same molecule, in assay [5], the result was inactive.

`O=C(/C=C/c1ccc(O)cc1)c1ccc(O)cc1O`: the Potency in assay [1] is 10 µM (active). Also, the Potency entry in assay [2] and in assay [4] was “inactive” each time.

On to `N#C/C(=C\c1ccc(O)c(O)c1)C(=O)c1ccc(O)c(O)c1`, for which the Potency entry in assay [2] and in assay [4] was “inactive” each time. For the same molecule, the molecule was called inactive in assay [5] and in assay [3].

For `O=C(O)/C=C\C(=O)O`, the activation was -1.58% in assay [7] and -0.21% in assay [6].
